Many of the other results were omitted from the sample, so hits are more common in it than they were.
Tgondii IFNg – inhibitors of Toxoplasma gondii growth with IFN-gamma; activity change, negative = inhibition, % (concentration not given with the values); hit rate 3.8% among 69,000; Toxoplasma gondii growth in IFN-gamma-treated host cells; stronger effect = lower value; AID 1259416; in the data active means activity change below about -70%, passing the limit was not always enough;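 further: host cells are HeLa cells infected with Toxoplasma gondii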
* marks the source's active call; other numbers are inactive results; i = inactive; ! = not active in a repeat.

SMILES | Tgondii IFNg
CC(C)CN(CC(C)C)C(=O)c1cc2cccnc2n(Cc2ccccc2F)c1=O | -67
CC(C(=O)N1CCC(C(O)(c2ccccc2)c2ccccc2)CC1)n1ccnc1 (centres undefined) | -11
CCOc1cccc(C2c3[nH]c4ccccc4c3CCN2C(=O)C2CC2)c1 (centres undefined) | i
CN(Cc1cccc2ncccc12)C(=O)c1cnn(-c2ccc(F)cc2)c1 | -40
O=C(c1ccc(F)cc1)N1CCc2onc(COCC3CC3)c2C1 | -6
COc1cccc(Cn2cc(NC(=O)C3(c4cc(C)cc(C)c4)CCOCC3)cn2)c1 | -4
O=C(C1CCCN(Cc2cc3n(n2)CCCNC3)C1)N1CCOCC1 (centres undefined) | -1
Cc1ccc(-c2nc(CCNC(=O)c3ccc(C)c(C)c3)cs2)cc1 | i
CC1Cc2ccccc2N1c1ncnc2c1nnn2Cc1ccccc1Cl (centres undefined) | -94*
Cc1nonc1CN(C)Cc1ccccc1N1CCCCC1 | 2
COc1cccc(CN(C)Cc2cc3ccc(F)cc3[nH]c2=O)c1 | 10
Cc1ccc(-c2coc(-c3ccc(NS(=O)(=O)c4cccc(Cl)c4C)cc3)n2)c(C)c1 | -49
Cc1nccn1CC1CCCN(Cc2ccc(-c3cccnc3)cc2)C1 (centres undefined) | 5
Cn1ncc(SCC(=O)O)c(Cl)c1=O | 73
CN(C)Cc1noc2c1CN(Cc1ccoc1)CC2 | -32
O=C(CN1Cc2ccccc2OC(c2ccccc2F)C1)NCCc1ccccn1 (centres undefined) | 8
COc1cccc(NC(=O)N2CCc3nc(-c4ccc(C)cc4)sc3C2)c1 | -121*
Cc1cccc(CN2CCCC3(CCN(c4cncnc4)C3=O)C2)n1 (centres undefined) | -3
CN(Cc1ccccn1)C(=O)c1cc(-c2cnc(-c3cccc(F)c3)nc2)cn1C | 170
COc1ccc(S(=O)(=O)N(C)Cc2nc(-c3cccc(Cl)c3)oc2C)cc1 | -99*
O=C(C[C@@H]1CC[C@H]2[C@@H](COC[C@H](O)CN2C(=O)c2ccncc2)O1)Nc1ccc(-c2ccccc2)cc1 | -43
COc1ccccc1/C=C/c1nn2c(COc3ccc(F)cc3)nnc2s1 | -91*
CCCCN(CCCC)C(=O)c1cc2cccnc2n(Cc2ccc(F)cc2)c1=O | 63
CCCC(=O)N1CCCN(c2nc(N)c3cc(OC)c(OC)cc3n2)CC1 | 19
O=C(NCc1ccccn1)c1c(O)c2ccccc2n(-c2ccccc2)c1=O | 15
SMILES | Tgondii IFNg
CN(C)c1cccc(C(=O)N2CCc3c([nH]c4ccccc34)C2c2ccc(F)cc2)c1 (centres undefined) | -94*
CN1CCC(CNC(=O)c2ccccc2Oc2ccccc2)CC1 | -8
CN(CCC(=O)O)c1cccc(C(F)(F)F)c1 | -4
Cn1c(-c2ccc(Cl)cc2)n[nH]c1=S | -97*
O=C(Nc1cccnc1)c1ccnn1-c1ccc2ccc(-c3cccnc3)cn12 | -1
CCc1c(C)nn(CC(=O)NC(C)c2n[nH]c(C)n2)c1C (centres undefined) | -4
COc1cc2ncnc(Nc3cccc(Br)c3)c2cc1OC | -79*
NC(=S)c1ccc(-c2ccno2)s1 | -24
CC(C)NC(=O)CNC(=O)c1cc2sccc2[nH]1 | 20
Cc1n[nH]c(C)c1C(=O)N1CCC(c2n[nH]c(=O)n2-c2ccccc2)CC1 | -51
CC(=O)N1CCO[C@H]2CN(S(=O)(=O)c3cccs3)CC[C@@H]2C1 | -23
CC(C)(C)[C@@]1(O)CCN2C[C@@H]3c4ccccc4CCc4cccc(c43)[C@H]2C1 | 25
COc1ccc(C(=O)c2sc3nc(C)cc(C(F)(F)F)c3c2N)cc1OC | -8
COCCN1C(=O)CCc2cc(NC(=O)CC3CCCCC3)ccc21 | 20
COc1cccc(S(=O)(=O)Nc2ccc3c(c2)C(=O)N(C)C[C@H](OC)[C@@H](C)CN(Cc2ccccc2F)[C@H](C)CO3)c1 | -6
CCCC(=O)N1CCc2c([nH]c3ccccc23)C1c1ccc(Cl)cc1 (centres undefined) | -104*
O=C(O)c1ccccc1 | 12
CCn1cc(CN2CCc3c([nH]c4ccccc34)C2c2ccccc2C)c(C)n1 (centres undefined) | 14
Cc1nc2n(n1)C(C(=O)Nc1cccc(Cl)c1C)CC(=O)N2 (centres undefined) | 22
COc1ncccc1CN1CCOC2CC(COc3ccccn3)CC21 (centres undefined) | -1
CN(C)C(=O)NCc1cc(=O)n2c(n1)CN(Cc1ccoc1)CCC2 | 5
Cc1nc(-c2cccc(F)c2)sc1CCNC(=O)c1ccccc1Cl | 35
CN(C)C(=O)c1ccc(-c2cccc(-c3nc(C(=O)NC4CCCCC4)cc4c3[C@H](CCO)N([S@@](=O)C(C)(C)C)C4)c2)cc1 | -48
C[C@]12CCC3c4ccc(O)cc4CCC3C1CC[C@@H]2OC(=O)CCC1CCCC1 (some centres undefined) | -72*!
CC(C)(C)C1CCc2[nH]nc(C(=O)Nc3cccc(Cn4cncn4)c3)c2C1 (centres undefined) | 0
SMILES | Tgondii IFNg
O=C1OC(CN2CCOCC2)CN1/N=C/c1ccc([N+](=O)[O-])o1 (centres undefined) | -11
COc1ccc(-c2nc3c(s2)CN(C(=O)Nc2ccc(Br)cc2)CC3)cc1 | -93*
COCCN1C(=O)CCc2cc(NS(=O)(=O)c3ccc4c(c3)CCC4)ccc21 | -63
CC(C)(C)C(=O)OCOP(=O)(COCCn1cnc2c(N)ncnc21)OCOC(=O)C(C)(C)C | -80*
O=C1C(=O)N2C(=C1C(=O)N1CCCCCC1)c1ccccc1CC21CCCC1 | 117
O=C(Oc1ccc(F)cc1)C1CCN(c2ccc(C(F)(F)F)cn2)CC1 | 134
CN(C)C(=O)COCc1nnn2c1CN(c1ncccn1)CCC2 | -11
CCn1c(-c2cc(NC(=O)c3cncc(Br)c3)n[nH]2)cc2ccccc21 | -103*
CCCc1cc(C(=O)N2CCN3CCN(C)C(=O)C3C2)cs1 (centres undefined) | 8
COc1ccc2c(c1)NC1(CCN(C(=O)Cc3ccc(F)cc3)CC1)c1cccn1-2 | -84*
O=S(=O)(NCc1ccccc1)N(Cc1ccccc1Cl)C1CC1 | -8
CN(C)CCN(Cc1cccnc1)Cc1cncn1Cc1ccccc1 | 14
Cc1ccc(C2(O)CCN(C(=O)C(C)Cn3cccn3)CC2)nc1 (centres undefined) | 5
Cl/C(=C/n1cncn1)c1ccc(Cl)cc1Cl | -53
CNCc1ccc([C@@H]2CN(C(C)=O)C[C@H]2C(=O)N(C)C)cc1 | 21
CCN(C)c1ccnc(C2COCCN2Cc2ccccc2OC)n1 (centres undefined) | 4
O=C1CCc2cc(NC(=O)C3CCC3)ccc2N1 | 4
COc1cc2c(cc1OC)C(c1ccccc1)=NCC2 | -28
O=c1oc(-c2ccccc2)nc2c1C1(CCCC1)Cc1ccccc1-2 | -50
CSc1ccc(C2c3[nH]c4ccccc4c3CCN2C(=O)c2ccccc2Cl)cc1 (centres undefined) | 89
CCc1ccc(Nc2nc(C(=O)NCc3ccccc3)nc3ccccc23)cc1 | -28
CCOC(=O)C1CCC(CNC(=O)N2CCC3(CC2)c2cccn2-c2ccc(C)cc2N3CC)CC1 (centres undefined) | -10
O=C(Nc1ccc(Cl)cc1)c1c(O)c2cccnc2[nH]c1=O | 53
C[C@@H]1CCCCO[C@H](CN(C)C(=O)C2CCCCC2)[C@H](C)CN([C@H](C)CO)C(=O)c2cc(NS(=O)(=O)c3ccccc3)ccc2O1 | -145*
Cc1nc(CCNC(=O)CN2C(=O)NC(=O)C2(C)C)sc1C | 12
COc1ccccc1OCC(=O)N(C)Cc1cn[nH]c1-c1ccc(F)cc1 | 5
